# Results reported in PubChem BioAssay (NCATS).
# Results filed as inconclusive are left out. Activity calls are given as the source filed them. Unless noted, calls come from the whole dose curve.
# How the values were obtained:
# [1] = qHTS Assay for Lipid Storage Modulators (AID 1519); conditions: Drosophila S3 cells, BODIPY lipid droplet/cell ratio, laser cytometry, cells loaded with oleic acid; for activity change, negative = inhibition: % is set by controls: 0 for no effect and ±100 for the full control effect
# Procedure, shortened: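 Cells seeded at 5,000 per well were treated with compounds over a concentration series and loaded with oleic acid (400 uM, as added). Lipid droplet fluorescence (488 nm excitation, 500-530 nm channel) was read by laser-scanning cytometry and normalized to 20 uM Triacsin C.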
# [2] = target: Alpha-galactosidase A (Homo sapiens) (UniProt P06280); assay: Counterscreen for Glucocerebrosidase Inhibitors: qHTS Assay for Human alpha-Galactosidase at pH 4.5 (AID 992; active = well fitted curve in the direction sought with a large enough effect; an effect the other way counts as inactive or inconclusive; note: 0% is about no effect); conditions: purified enzyme, fluorogenic substrate; series mostly up to 76.9 µM
# Alpha-galactosidase A (Homo sapiens), sequence (P06280 whole entry, looked up): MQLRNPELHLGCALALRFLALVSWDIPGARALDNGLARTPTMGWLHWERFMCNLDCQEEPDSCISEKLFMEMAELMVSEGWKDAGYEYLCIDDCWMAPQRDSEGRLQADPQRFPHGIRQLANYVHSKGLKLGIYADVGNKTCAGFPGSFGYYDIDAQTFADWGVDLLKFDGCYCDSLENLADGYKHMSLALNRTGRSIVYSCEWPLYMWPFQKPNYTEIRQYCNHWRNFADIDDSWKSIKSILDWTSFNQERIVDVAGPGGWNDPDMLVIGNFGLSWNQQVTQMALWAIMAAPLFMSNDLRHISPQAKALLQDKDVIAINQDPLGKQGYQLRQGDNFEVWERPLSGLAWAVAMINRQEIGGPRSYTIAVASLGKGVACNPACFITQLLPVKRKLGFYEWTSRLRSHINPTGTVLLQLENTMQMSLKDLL
# Procedure, shortened: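 Citrate buffer pH 4.5, Tween-20 0.005%. Enzyme 2 nM, substrate 80 uM, 20 min RT. Stop pH 10. Fluorescence Ex 365/Em 440. AC50 by Hill fit.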
# [3] = target: alpha-glucosidase (Oryza sativa, rice) (UniProt Q653V4); assay: Counterscreen for Glucocerebrosidase Inhibitors: qHTS Assay for Rice alpha-Glucosidase at pH 5.0 (AID 997; active = well fitted curve in the direction sought with a large enough effect; an effect the other way counts as inactive or inconclusive;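 note: 0% = full activity with enzyme and -100% = basal without enzyme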); conditions: rice alpha-glucosidase enzyme activity; series mostly up to 76.9 µM
# Procedure, shortened: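 Endpoint fluorogenic assay at pH 5.0: compounds (0.7 nM to 77 uM) titrated against 4 nM rice enzyme and 400 uM 4-MU-alpha-glucoside for 20 min at room temperature; NaOH/glycine stop, read ex 365/em 440 nm, Hill-fitted AC50.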
# [4] = Validation of Assay for Modulators of Lamin A Splicing (AID 1459; active = well fitted curve in the direction sought with a large enough effect in the signal ratio; the % refers to the signal ratio;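 note: cells exposed to compound for two days before reading; 0% is about no effect; ratio rise marks activators and ratio drop marks inhibitors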); conditions: Lamin A splicing dual RFP/GFP fluorescence reporter; series mostly up to 9.22 µM
# Procedure, shortened: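 HeLa S3 lamin A-EGFP/DsRed2 stable clone, 600 cells/well, Opti-MEM 2% FBS; compounds by pin tool; 48 hrs, 37 °C/5% CO2; Acumen 488 nm scan, objects 10-100 um; GFP/RFP intensity ratio.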
# [5] = target: DNA repair nuclease/redox regulator APEX1 (Homo sapiens) (UniProt P27695); assay: qHTS Validation Assay for Inhibitors of the Human Apurinic/apyrimidinic Endonuclease 1 (APE1) (AID 1705; active = well fitted curve in the direction sought with a large enough effect; an effect the other way counts as inactive or inconclusive;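 note: TAMRA fluorescence gain over two minutes as APE1 cuts a quenched THF abasic duplex; % is set by controls: 0 for no effect and ±100 for the full control effect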); conditions: purified APE1 endonuclease activity, fluorescence, titration; series mostly up to 57.1 µM
# DNA repair nuclease/redox regulator APEX1 (Homo sapiens), sequence (P27695 whole entry, looked up): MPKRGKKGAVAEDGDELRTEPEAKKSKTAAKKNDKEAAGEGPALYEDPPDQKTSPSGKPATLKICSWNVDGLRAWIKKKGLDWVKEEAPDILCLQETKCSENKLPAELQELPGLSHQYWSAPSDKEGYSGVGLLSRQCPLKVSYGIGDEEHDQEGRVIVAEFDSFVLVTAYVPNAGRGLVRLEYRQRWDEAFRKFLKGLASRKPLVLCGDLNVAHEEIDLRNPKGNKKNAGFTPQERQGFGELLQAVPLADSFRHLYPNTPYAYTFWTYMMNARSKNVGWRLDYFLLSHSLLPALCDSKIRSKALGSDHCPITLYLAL
# Procedure, shortened: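 qHTS, 1536-well. APE1 + cpd 15 min RT → 50 nM TAMRA/BHQ-2 THF-abasic dsDNA substrate → kinetic fluorescence, 3 reads/60 s; delta(read3−read1) = reaction progress. No-enzyme buffer = negative control.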
# [6] = Counterscreen for APE1 Inhibitors: Fluorescent Dye Displacement Validation Assay (AID 1707; active = well fitted curve in the direction sought with a large enough effect; an effect the other way counts as inactive or inconclusive;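 note: plate controls were ThO with dsDNA and no compound for no effect and ThO without dsDNA for full effect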); conditions: fluorescent dye displacement from DNA; series mostly up to 57.1 µM
# Procedure, shortened: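 Signal: ThO fluorescence (ex 480 nm/em 540 nm) on binding 50 nM dsDNA; displacement by test compound reduces it. Conditions: 250 nM dye, 50 mM Tris-HCl pH7.5, 2 mM MgCl2, 50mM NaCl, 0.01% Tween-20.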
# [7] = qHTS for differential inhibitors of proliferation of Plasmodium falciparum line D10 (AID 1877; active = well fitted curve in the direction sought with a large enough effect; an effect the other way counts as inactive or inconclusive;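 note: parasites grown with compound for 72 h before DNA staining; plate controls were vehicle wells for no effect and reference inhibitor wells for full effect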); conditions: series mostly up to 28.7 µM
# [8] = target: Endonuclease 4 (Escherichia coli (strain K12)) (UniProt P0A6C1); assay: Counterscreen for APE1 Inhibitors: qHTS Validation Assay for Inhibitors of Endonuclease IV (AID 1708; active = well fitted curve in the direction sought with a large enough effect; an effect the other way counts as inactive or inconclusive; note: % is set by controls: 0 for no effect and ±100 for the full control effect); conditions: E. coli endonuclease IV, DNA cleavage fluorescence; series mostly up to 57.1 µM
# Procedure, shortened: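 The reaction buffer contained 50 mM Tris-HCl pH 7.5, 50 mM NaCl, 2 mM MgCl2, 1 mM DTT and 0.01% Tween-20. Incision of a 50 nM fluorophore/quencher THF substrate by 2 nM enzyme was measured kinetically.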
# [9] = qHTS for differential inhibitors of proliferation of Plasmodium falciparum line GB4 (AID 1816; active = well fitted curve in the direction sought with a large enough effect; an effect the other way counts as inactive or inconclusive;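 note: parasite growth measured after 72 h incubation; 0% = vehicle DMSO and -100% = reference inhibitor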); conditions: Potency: Plasmodium falciparum GB4 proliferation inhibition; series mostly up to 28.7 µM
# [10] = qHTS for differential inhibitors of proliferation of Plasmodium falciparum line 3D7 (AID 1876; active = well fitted curve in the direction sought with a large enough effect; an effect the other way counts as inactive or inconclusive;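 note: parasite growth measured after three days of culture; 0% = vehicle wells and -100% = reference inhibitor wells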); conditions: P. falciparum 3D7 proliferation inhibition; series mostly up to 28.7 µM
# [11] = qHTS for differential inhibitors of proliferation of Plasmodium falciparum line 7G8 (AID 1815; active = well fitted curve in the direction sought with a large enough effect; an effect the other way counts as inactive or inconclusive;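 note: parasite growth measured after three days of incubation; plate controls were vehicle wells for no effect and reference inhibitor wells for full effect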); conditions: Plasmodium falciparum 7G8 proliferation inhibition; series mostly up to 28.7 µM
# [12] = measured here: cell count channel max response
# [13] = measured here: lipid channel max response
smiles,measurement,setting,value
CN(Cc1cc(Br)cc(Br)c1N)C1CCCCC1,"activity change, negative = inhibition",[1]; at 57.5 µM (top of the series),-8.74% (inactive)
same,max response,[1]; [12],-7.97%
same,max response,[1]; [13],-15.4%
CNNCc1ccc(C(=O)NC(C)C)cc1,"activity change, negative = inhibition",[1]; at 25.7 µM (top of the series),1.45% (inactive)
same,max response,[1]; [12],-0.816%
same,max response,[1]; [13],0.0882%
O=S(=O)(c1cccc2cnccc12)N1CCCNCC1,"activity change, negative = inhibition",[1]; at 57.5 µM (top of the series),-2.33% (inactive)
same,max response,[1]; [12],9.76%
same,max response,[1]; [13],6.29%
Oc1c(Cl)cc(Cl)c2cccnc12,"activity change, negative = inhibition",[1]; at 57.5 µM (top of the series),-20.1% (inactive)
same,max response,[1]; [12],-11.5%
same,max response,[1]; [13],-27.9%
Cc1cccc(N(C)C(=S)Oc2ccc3ccccc3c2)c1,"activity change, negative = inhibition",[1]; at 25.7 µM (top of the series),1.79% (inactive)
same,max response,[1]; [12],-7.01%
same,max response,[1]; [13],-5.23%
NCCCC(O)(P(=O)(O)O)P(=O)(O)O,"activity change, negative = inhibition",[1]; at 57.5 µM (top of the series),6.27% (inactive)
same,max response,[1]; [12],-1.05%
same,max response,[1]; [13],16.4%
CCOC(=O)c1ccc(OC(=O)CCCCCN=C(N)N)cc1,"activity change, negative = inhibition",[1]; at 25.7 µM (top of the series),1.48% (inactive)
same,max response,[1]; [12],-14.4%
same,max response,[1]; [13],-13.1%
OCc1ccc(-c2nn(Cc3ccccc3)c3ccccc23)o1,outcome,[2],inactive
same,outcome,[3],inactive
same,outcome,[4],inactive
same,outcome,[5],inactive
same,outcome,[6],inactive
same,Potency,[7],inactive
CCCCOc1ccc(CC(=O)NO)cc1,"activity change, negative = inhibition",[1]; at 25.7 µM (top of the series),0.283% (inactive)
same,max response,[1]; [12],-2.68%
same,max response,[1]; [13],-0.905%
COc1ccc2c(c1)c(CC(=O)OCC(=O)O)c(C)n2C(=O)c1ccc(Cl)cc1,"activity change, negative = inhibition",[1]; at 25.7 µM (top of the series),1.43% (inactive)
same,max response,[1]; [12],9.96%
same,max response,[1]; [13],10.1%
NC(=O)N1c2ccccc2CC(=O)c2ccccc21,"activity change, negative = inhibition",[1]; at 57.5 µM (top of the series),6.03% (inactive)
same,max response,[1]; [12],10.2%
same,max response,[1]; [13],19.4%
COc1ccc(C(=O)CC(=O)c2ccc(C(C)(C)C)cc2)cc1,"activity change, negative = inhibition",[1]; at 57.5 µM (top of the series),1.96% (inactive)
same,max response,[1]; [12],-16.9%
same,max response,[1]; [13],-13.6%
O=S(=O)(O)CCS,"activity change, negative = inhibition",[1]; at 57.5 µM (top of the series),4.92% (inactive)
same,max response,[1]; [12],14.6%
same,max response,[1]; [13],25.1%
CN1CCCC(n2nc(Cc3ccc(Cl)cc3)c3ccccc3c2=O)CC1 (stereo not drawn),"activity change, negative = inhibition",[1]; at 57.5 µM (top of the series),4.52% (inactive)
same,max response,[1]; [12],-4.14%
same,max response,[1]; [13],2.11%
COC(=O)Nc1nc2ccc(S(=O)c3ccccc3)cc2[nH]1 (stereo not drawn),"activity change, negative = inhibition",[1]; at 57.5 µM (top of the series),10.3% (inactive)
same,max response,[1]; [12],14.2%
same,max response,[1]; [13],29.6%
CCCc1cc(C(N)=S)ccn1,"activity change, negative = inhibition",[1]; at 57.5 µM (top of the series),6.18% (inactive)
same,max response,[1]; [12],8.06%
same,max response,[1]; [13],15.8%
CCCCS(=N)(=O)CCC(N)C(=O)O (stereo not drawn),outcome,[4],inactive
same,"activity change, negative = inhibition",[1]; at 57.5 µM (top of the series),7.27% (inactive)
same,max response,[1]; [12],23.2%
same,max response,[1]; [13],33.5%
same,outcome,[5],inactive
same,outcome,[8],inactive
same,Potency,[9],inactive
same,Potency,[10],inactive
same,Potency,[7],inactive
S=P(N1CC1)(N1CC1)N1CC1,"activity change, negative = inhibition",[1]; at 57.5 µM (top of the series),7.1% (inactive)
same,max response,[1]; [12],5.1%
same,max response,[1]; [13],17.7%
CNS(=O)(=O)Cc1ccc2[nH]cc(CCN(C)C)c2c1,"activity change, negative = inhibition",[1]; at 57.5 µM (top of the series),8.81% (inactive)
same,max response,[1]; [12],40%
same,max response,[1]; [13],52.5%
CC1=C(C(=O)O)N2C(=O)[C@@H](NC(=O)C(N)c3ccccc3)[C@H]2SC1 (stereo partly drawn),outcome,[4],inactive
same,"activity change, negative = inhibition",[1]; at 57.5 µM (top of the series),1.54% (inactive)
same,max response,[1]; [12],-18.2%
same,max response,[1]; [13],-16%
same,outcome,[5],inactive
same,outcome,[6],inactive
same,outcome,[8],inactive
same,Potency,[11],inactive
same,Potency,[9],inactive
same,Potency,[10],inactive
same,Potency,[7],inactive
Nc1nc(=S)c2[nH]cnc2[nH]1,"activity change, negative = inhibition",[1]; at 57.5 µM (top of the series),8.45% (inactive)
same,max response,[1]; [12],14.3%
same,max response,[1]; [13],28.9%
COc1c(N2CCNC(C)C2)c(F)cc2c(=O)c(C(=O)O)cn(C3CC3)c12 (stereo not drawn),"activity change, negative = inhibition",[1]; at 57.5 µM (top of the series),6.55% (inactive)
same,max response,[1]; [12],19.6%
same,max response,[1]; [13],29.5%
CCCOc1ccc(C(=O)OCCN(CC)CC)cc1N,"activity change, negative = inhibition",[1]; at 25.7 µM (top of the series),-0.0947% (inactive)
same,max response,[1]; [12],10.6%
same,max response,[1]; [13],9.95%
Clc1ccccc1CN1CCc2sccc2C1,"activity change, negative = inhibition",[1]; at 25.7 µM (top of the series),-0.65% (inactive)
same,max response,[1]; [12],-21%
same,max response,[1]; [13],-18.8%
COC(=O)Nc1nc2ccc(Sc3ccccc3)cc2[nH]1,"activity change, negative = inhibition",[1]; at 57.5 µM (top of the series),4.46% (inactive)
same,max response,[1]; [12],-3.56%
same,max response,[1]; [13],3.98%
CCN1CCCC1CNC(=O)c1cc(S(N)(=O)=O)ccc1OC (stereo not drawn),outcome,[4],inactive
same,"activity change, negative = inhibition",[1]; at 57.5 µM (top of the series),2.89% (inactive)
same,max response,[1]; [12],2.98%
same,max response,[1]; [13],5.52%
same,outcome,[5],inactive
same,outcome,[6],inactive
same,outcome,[8],inactive
same,Potency,[11],inactive
same,Potency,[9],inactive
same,Potency,[10],inactive
same,Potency,[7],inactive
